Shown are actives, neighbours in structure and some others; about 3.8% of the full set was active somewhere.
Gli-Sufu antag – Gli-Sufu pathway antagonism. Sufu-KO-LIGHT fibroblasts, Gli luciferase reporter luminescence. inhibition, % at 5 µM. hit rate 0.74% among 340,000;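 active = inhibition above about 55%, limit read from the data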;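 also: 0% = DMSO-treated cells and 100% = wells with medium but no cells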
697 NFkB inh – lowers PMA/ionomycin-induced NF-kB signal in 697 B cells; 697 B-cell NF-kB luciferase reporter, 16 h; inhibition, % at 4 µM; hit rate 0.33% among 330,000; in the data active = inhibition above about 35%
Mdm2 MdmX PPI – inhibitors of human Mdm2/MdmX interaction; SaOS-2 split-luciferase Mdm2/MdmX complementation, luminescence; hit rate 3% among 330,000; inhibition, % at 8 µM; O15151+Q00987;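 active = inhibition of at least 50% at 8 µM in the primary screen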
Shn3 3UTR inh – reduces Shn3 3'UTR luciferase signal in osteoblasts; hit rate 0.52% among 360,000; inhibition, % at 12.5 µM; Clone20 osteoblast Shn3 3'UTR firefly luciferase, 24 h;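 active = mean inhibition of at least 75% with every replicate also reaching 75%; inconclusive = mean inhibition at least 75% but some replicate below; inactive = mean inhibition below 75%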;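 also: 0% = median of neutral control wells and 100% = pilot-screen positive control compound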
Jurkat NFkB inh – inhibitors of the PMA/ionomycin-induced NF-kB reporter in Jurkat cells. PMA/ionomycin-induced NF-kB luciferase reporter, luminescence. inhibition, % at 4 µM. hit rate 0.53% among 330,000; in the data active = inhibition above about 50%
* marks the source's active call; other numbers are inactive results; ? = inconclusive; / = not tested or not shown; ! = not confirmed by another sample.

SMILES	Gli-Sufu antag	697 NFkB inh	Mdm2 MdmX PPI	Shn3 3UTR inh	Jurkat NFkB inh
COc1ccc(CNC(=O)C(C)Sc2nc3ccccc3c(=O)n2CC2CCCO2)cc1 (centres undefined)	2	6	37	10	-1
Cc1cnc(C(=O)OC(C(=O)c2c[nH]c3ccccc23)c2ccccc2)cn1 (centres undefined)	6	9	10	-2	-12
NS(=O)(=O)c1ccc(CCNCc2cc(Br)ccc2OCc2ccccc2F)cc1	/	-34	23	86*	1
CCCn1c(N)c(C(=O)CN(C)CC(=O)Nc2cc(C)ccc2C)c(=O)[nH]c1=O	-3	9	31	10	1
CCOc1cc(Br)cc(/C=N/NC(=O)c2cccnc2)c1O	38	-25	19	92*	15
O=C(CSc1nc2c(c(=O)n1-c1ccc(Br)cc1)SCC2)NCc1ccco1	10	19	-9	92*	21
CC(=NNC(=S)N1CCN(C2CCCCCC2)CC1)c1ccccn1	65*	/	/	93*	/
CCc1ccc(CNCc2ccc(OCC(O)CN(C)Cc3ccccc3)cc2)nc1 (centres undefined)	4	-1	38	86*	31
CC(=NNC(=S)N(Cc1ccccn1)Cc1ccccn1)c1cnccn1	90*	/	/	95*	/
CC(/C=N\NC(=O)Cn1c(C)nc2ccccc21)=C\c1ccccc1	4	4	-19	85*	38
Cc1sc2cc3c(c(C(=O)c4ccccc4)[n+]2c1C)-c1cccc2cccc-3c12	70*	/	/	/	/
COc1ccc(CN(C)CC(=O)N2CCc3ccccc3C2)cc1	6	6	4	17	-22
CC1=NN(c2nc(N)nc(/C(C#N)=C/c3ccc([N+](=O)[O-])o3)n2)C(C)(C)C1	31	/	/	98*	/
CC(=O)NS(=O)(=O)c1ccc(NC(=O)c2cc(-c3cccs3)nc3ccccc23)cc1	-3	5	17	-5	2
COc1cccc(C(NC(C)=O)c2nc(-c3cccc4cccnc34)cs2)c1 (centres undefined)	/	/	/	1	/
CCN(Cc1ccccc1)N=Nc1ccccc1	/	/	/	13	/
CCC(=O)c1cn(CC(=O)Nc2ccccc2Cl)c2ccccc12	43	-3	-19	89*	-2
CN(C)S(=O)(=O)c1cccc(CSCc2cccc(S(=O)(=O)N(C)C)c2)c1	57*	-23	2	77	45
COc1cccc(NC(=O)C(=O)NCCCn2ccnc2)c1	-9	20	-2	-5	-13
C/C(Cc1ccccc1)=N\NC(=O)c1ccccn1	23	9	2	-4	-2
O=C1C(Cl)=C(Nc2ccccc2)C(=O)c2ccccc21	6	/	/	96*	/
C[C@H]1COC(=O)[C@H](NC(=O)OCC2c3ccccc3-c3ccccc32)C/C=C\C[C@H](CC(=O)N(CCO)Cc2ccccc2)C(=O)N1	38	-3	9	?	-7
CCCCCCN1C[C@H](n2cc(-c3ccc(F)cc3)nn2)[C@@H](O)C[C@@H]1c1ccc(Cl)cc1	/	/	/	95*	/
COCc1cc(=O)[nH]c(/N=C(\N)Nc2cccc(Cl)c2)n1	1	1	3	-5	1
Cc1nnc(C)n1/N=C/c1ccccc1	6	1	-14	8	-3
SMILES	Gli-Sufu antag	697 NFkB inh	Mdm2 MdmX PPI	Shn3 3UTR inh	Jurkat NFkB inh
O=C1C(F)=CC(COC(c2ccccc2)(c2ccccc2)c2ccccc2)OC1n1cc(F)c(=O)[nH]c1=O (centres undefined)	22	/	/	98*	/
COc1cc(OC)cc(C(=O)N2CCN(C3CCC(C)CC3)CC2)c1 (centres undefined)	-8	/	/	-23	/
O=[N+]([O-])c1ccc(O)c(/C=N/Nc2ccccn2)c1	72*	/	/	75	/
CCN(CC(=O)Nc1ccccc1C(F)(F)F)C(=O)c1ccccc1OCc1ccc(F)cc1	6	/	/	35	/
CCOC(=O)c1c(N)sc2c(OCC)c(Br)ccc12	-4	2	2	-18	3
NC(=S)NN=Cc1nccc2c(N)cccc12	/	/	/	86*	/
COc1c(CC=C(C)C)cc(C2CC(=O)c3c(O)cc(O)cc3O2)cc1CC=C(C)C (centres undefined)	-5	-34	21	90*	-17
Cc1cc2nc(C)n(CCCNC(=O)Nc3cccc4ccccc34)c2cc1C	53	-25	26	87*	-4
COc1ccccc1OC(C)C(=O)Nc1nc(-c2ccc(S(=O)(=O)N3CCOCC3)cc2)cs1 (centres undefined)	19	-49	23	34	-8
Cc1occc1C(=O)NNC(=O)CN1C(=O)NC2(CCCCC2)C1=O	-5	5	-13	9	-2
CC1=[N+](C)c2c(ccc3cccnc23)C1(C)C	87*	/	/	93*	/
Cc1nn(C)c(C)c1NS(=O)(=O)c1ccc(Cl)cc1	-4	-1	-5	-5	-3
Cc1cccc(C)c1NC(=O)c1ccc2sc([C@@H]3O[C@H](CO)[C@H](O)[C@H](O)[C@H]3O)nc2c1	/	/	/	-16	/
COc1ccccc1N(O)C1CC(=O)N(c2ccc(F)cc2)C1=O (centres undefined)	3	-10	4	95*	-9
CCN1/C(=C/c2sc(-c3ccccc3C)c[n+]2C)Sc2ccccc21	90*	/	/	90*	/
NC(=O)COC(=O)c1ccc2noc(-c3ccccc3)c2c1	/	-116	6	-2	-2
COc1ccc(C2(CNC(=O)c3ccc(OC)c([N+](=O)[O-])c3)CCCCC2)cc1OC	5	-8	2	20	7
Cc1ccc(OCC(=O)NNC(=O)C2CCN(c3ncnc4sc(C)c(C)c34)CC2)cc1	-6	7	27	20	6
Cc1ccc(-n2ncc(Br)c(Br)c2=O)cc1	-8	/	/	96*	/
S=C(NCc1ccccc1)Nc1cccc2cnccc12	65*	-15	24	75	18
COc1ccc(OC)c(NC(=O)C2(C)CCN2CCOc2ccccc2)c1 (centres undefined)	/	/	/	21	/
CCCOC(=O)c1ccc(OCC(O)Cn2c(C)nc3ccccc32)cc1 (centres undefined)	29	-47	-23	89*	16
CCCCCCCOC(=O)C[N+](C)(C)CCOC1CC2CCC1(C)C2(C)C (centres undefined)	82*	/	/	85*	/
COc1ccc(C(=O)/C=C/C(=O)N(CC(=O)NC2CCCCC2)Cc2cccs2)c(O)c1	8	11	30	93*	-1
COC(=O)/C=C/S(=O)(=O)c1ccc(NC(C)=O)cc1	4	33	16	93*	35
SMILES	Gli-Sufu antag	697 NFkB inh	Mdm2 MdmX PPI	Shn3 3UTR inh	Jurkat NFkB inh
CC(=O)Nc1ccc(NC2=C/C(=N/S(=O)(=O)c3cccs3)c3ccccc3C2=O)cc1	-11	-17	22	96*	18
COc1ccc(NC(=O)CCCNC(=O)c2ccc(Cl)cc2)cc1S(=O)(=O)N1CCCCC1	6	/	/	10	/
Clc1ccc2[nH]c3c(c2c1)CNCC3	8	3	41	5	28
CC(C)(C)NC(=S)N/N=C/c1c(Cl)cccc1Cl	3	-7	13	-4	2
CC1CCC/C(=C\c2ccc(O)cc2)C1=O (centres undefined)	8	-16	0	-42	-7
CN1CCN(Cc2nc3ccccc3c(=O)n2Cc2nc(-c3ccc4ccccc4c3)cs2)CC1	8	/	/	93*!	/
Cn1c(=O)c2c(nc(NCCO)n2CCc2ccccc2)n(C)c1=O	15	-24	18	48	1
NNC(=O)Cc1cccc2ccc(Cl)cc12	/	/	/	4	/
